These results are taken from the supplement of paper PMC9694430.

Common to all, as to experiment: thermal shift delta Tm vs DMSO control; higher = stronger stabilization (binding)
Holding throughout (settings): 12.5 µM; protein concentration 2 µM

The subject of one test is LOC_OS01G01410-cb001. In short, it runs like this:
(§1)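 Rice kinase domain constructs, made in E. coli and purified, were placed in 96-well plates at 2 μM in 19.5 μl of 100 mM potassium phosphate pH 7.5, 150 mM NaCl, 10% glycerol and 5 × SYPRO Orange, with compound in DMSO. A temperature ramp from 25°C to 95°C at 0.05°C/s was used for differential scanning fluorimetry. The melting temperature shift is a triplicate mean compared with DMSO-only protein, derived from Boltzmann fits.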

Another test has as its system LOC_OS01G02750-cb003. Summed up:
as §1

A further test deals with LOC_OS01G10900-cb004. In short, it runs like this:
as §1

The subject of another test is LOC_OS01G13800-cb001. Summed up: as §1
A further test deals with LOC_OS01G14860-cb001. Summed up:
as §1

Another test has as its system LOC_OS01G21960-cb002. Summed up:
as §1

The next test has as its system LOC_OS01G48390-cb002. In short, it runs like this:
as §1

For a further test, the system named is LOC_OS01G51400-cb002. Summed up: as §1
The test system of a further test is T1, LOC_OS01G52050-cb004.
T1 sequence (whole entry): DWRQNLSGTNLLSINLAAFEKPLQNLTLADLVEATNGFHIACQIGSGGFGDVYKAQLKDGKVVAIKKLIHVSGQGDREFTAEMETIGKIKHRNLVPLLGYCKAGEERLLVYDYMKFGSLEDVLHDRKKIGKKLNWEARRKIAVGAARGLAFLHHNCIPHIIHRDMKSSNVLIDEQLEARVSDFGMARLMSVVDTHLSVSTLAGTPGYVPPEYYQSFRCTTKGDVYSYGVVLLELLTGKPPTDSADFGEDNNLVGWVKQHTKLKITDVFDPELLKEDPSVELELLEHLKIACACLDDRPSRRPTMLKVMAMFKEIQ
Summed up: as §1

Another test has as its system LOC_OS01G39600-cb002. In short, it runs like this:
as §1
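Further: purified Escherichia coli-expressed rice kinase domain construct.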

Take `Cc1ccc(C(=O)Nc2cccc(C(F)(F)F)c2)cc1Nc1nc(-c2cccnc2)nc2c1cnn2C`: the “thermal shift delta Tm” value in the test with LOC_OS01G01410-cb001 turned out to be 1.82 °C; in the test on LOC_OS01G02750-cb003, 7.19 °C; with LOC_OS01G10900-cb004, 1.25 °C; with LOC_OS01G13800-cb001 it was 1.68 °C; in the test on LOC_OS01G14860-cb001 it was 1.28 °C; in the test on LOC_OS01G21960-cb002 it was 2.07 °C. Also, the “thermal shift delta Tm” value is 2.62 °C in the test with LOC_OS01G48390-cb002, 1.11 °C in the test with LOC_OS01G51400-cb002 and 2.93 °C with LOC_OS01G52050-cb004.
Turning to `C=CC(=O)Nc1cccc(Oc2nc(Nc3ccc(N4CCN(C)CC4)cc3)ncc2Cl)c1`, the “thermal shift delta Tm” value in the test with LOC_OS01G01410-cb001 is 4.21 °C; in the test on LOC_OS01G10900-cb004, 3.56 °C; in the test with LOC_OS01G13800-cb001 it was 0.23 °C; in the test on LOC_OS01G14860-cb001, 1.91 °C; in the test on LOC_OS01G21960-cb002, 1.42 °C; in the test with LOC_OS01G39600-cb002, 3.8 °C. Besides, the “thermal shift delta Tm” value in the test on LOC_OS01G48390-cb002 was found to be 7.69 °C; in the test on LOC_OS01G51400-cb002 it was 1.75 °C; in the test on LOC_OS01G52050-cb004, 3.38 °C.
On to `CC(=O)O/N=C1/C(c2c(O)[nH]c3cc(Br)ccc23)=Nc2ccccc21` [BIO-acetoxime], for which the “thermal shift delta Tm” value is 2.35 °C in the test on LOC_OS01G01410-cb001; -1.15 °C in the test on LOC_OS01G02750-cb003; -2.37 °C with LOC_OS01G10900-cb004; 6.31 °C in the test with LOC_OS01G14860-cb001; 0.48 °C in the test with LOC_OS01G21960-cb002; -0.05 °C with LOC_OS01G39600-cb002. Besides, the results for the “thermal shift delta Tm” value with LOC_OS01G48390-cb002, with LOC_OS01G51400-cb002 and in the test with LOC_OS01G52050-cb004 were 3.95 °C, 0.25 °C and 0.12 °C, respectively.
On to `O=c1[nH]nc(Sc2ncc([N+](=O)[O-])s2)n1-c1ccc2c(c1)OCCO2`, for which the “thermal shift delta Tm” value with LOC_OS01G01410-cb001 came out at 1.48 °C; in the test on LOC_OS01G10900-cb004, 8.23 °C; with LOC_OS01G13800-cb001 it was 1.65 °C; in the test on LOC_OS01G14860-cb001, 2.21 °C; in the test on LOC_OS01G21960-cb002, 1.25 °C; in the test with LOC_OS01G48390-cb002, 2.84 °C. In addition, the figures for the “thermal shift delta Tm” value in the test on LOC_OS01G51400-cb002 and in the test on LOC_OS01G52050-cb004 were -0.65 °C and -3.66 °C, respectively.
For the compound `O=C(Nc1ccc(-c2ccnc(Nc3ccc(N4CCOCC4)cc3)n2)cc1)C1CCCN1` (centres undefined), the “thermal shift delta Tm” value in the test on LOC_OS01G01410-cb001 was -0.35 °C; in the test on LOC_OS01G02750-cb003 it was -0.13 °C; in the test on LOC_OS01G10900-cb004, 0.59 °C; in the test on LOC_OS01G13800-cb001 it was -0.02 °C; with LOC_OS01G14860-cb001, 1.14 °C; with LOC_OS01G21960-cb002, 1.5 °C. The results for the “thermal shift delta Tm” value with LOC_OS01G48390-cb002, in the test with LOC_OS01G51400-cb002 and in the test with LOC_OS01G52050-cb004 were 0.45 °C, 0.18 °C and 0.51 °C, respectively.
